# Out of some 310,000 compounds screened, about 14,000 (4.5%) showed an effect of 50% or more. Effects have a minus sign here. The list comes from a sample in which strong results are over-represented; it also holds similar structures and randomly drawn compounds.
# Molecular target: human ether-à-go-go-related gene (hERG) potassium channel (human, UniProt Q12809)
# Assay: primary screen, population patch clamp on CHO cells stably expressing hERG; higher = less effect of the substance
# 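Further: peak tail current of the secondary pulse compared with the same well before compound.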
# Chain of human ether-à-go-go-related gene (hERG) potassium channel (Q12809 whole entry, looked up): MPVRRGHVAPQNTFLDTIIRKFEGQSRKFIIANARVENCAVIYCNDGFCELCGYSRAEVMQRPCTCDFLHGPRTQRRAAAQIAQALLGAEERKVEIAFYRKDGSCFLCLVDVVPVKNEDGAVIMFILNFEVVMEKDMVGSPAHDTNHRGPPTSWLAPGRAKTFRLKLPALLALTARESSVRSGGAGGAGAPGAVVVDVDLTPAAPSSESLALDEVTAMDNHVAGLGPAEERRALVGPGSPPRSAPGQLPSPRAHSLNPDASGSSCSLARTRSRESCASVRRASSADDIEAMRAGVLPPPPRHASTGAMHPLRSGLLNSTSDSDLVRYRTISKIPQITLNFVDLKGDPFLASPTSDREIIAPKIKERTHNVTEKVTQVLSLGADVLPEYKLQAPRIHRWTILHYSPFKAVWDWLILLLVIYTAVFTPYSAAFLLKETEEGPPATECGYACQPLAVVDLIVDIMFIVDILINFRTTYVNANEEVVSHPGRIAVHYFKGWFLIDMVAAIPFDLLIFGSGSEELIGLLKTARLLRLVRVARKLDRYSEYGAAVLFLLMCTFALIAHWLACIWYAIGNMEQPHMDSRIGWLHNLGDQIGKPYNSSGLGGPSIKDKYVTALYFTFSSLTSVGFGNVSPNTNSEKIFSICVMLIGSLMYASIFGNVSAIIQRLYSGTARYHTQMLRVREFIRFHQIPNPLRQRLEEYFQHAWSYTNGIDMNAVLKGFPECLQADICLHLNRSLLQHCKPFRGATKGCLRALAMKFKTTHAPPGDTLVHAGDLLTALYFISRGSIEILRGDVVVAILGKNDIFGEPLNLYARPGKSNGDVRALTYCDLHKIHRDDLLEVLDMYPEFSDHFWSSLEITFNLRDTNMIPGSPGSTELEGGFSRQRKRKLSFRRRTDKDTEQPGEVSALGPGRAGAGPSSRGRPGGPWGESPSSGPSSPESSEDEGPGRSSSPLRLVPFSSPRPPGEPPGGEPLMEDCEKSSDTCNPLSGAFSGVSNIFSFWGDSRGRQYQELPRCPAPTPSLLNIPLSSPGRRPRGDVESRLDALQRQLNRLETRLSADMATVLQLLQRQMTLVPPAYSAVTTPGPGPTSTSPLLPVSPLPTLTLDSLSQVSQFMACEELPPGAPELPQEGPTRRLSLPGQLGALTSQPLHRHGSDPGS
row,SMILES,"hERG current change (%, negative = inhibition) at 10uM [%]"
1,CCOC(=O)C1CCN(Cc2nnnn2CCc2ccccc2)CC1,-4.94
2,Cc1c(CN(C)C(=O)c2nn(C)cc2[N+](=O)[O-])cnn1C,8.63
3,O=C(Nc1ccncc1)c1ccc2c(c1)OCCO2,11.8
4,CN1C(=O)c2ccc(NC(=O)CCS(=O)(=O)c3ccccc3)cc2C1=O,-3.01
5,N#CCCN1CCN(S(=O)(=O)c2ccc(S(=O)(=O)NC3CC3)cc2)CC1,-1.76
6,CCOP(=O)(OCC)C(NC(=O)Nc1ccc(Cl)cc1)C(=O)N(CC)CC (stereo not shown),-13.4
7,C(=N\N(Cc1ccccc1)c1ccccc1)/c1ccco1,-11.5
8,Cc1cc(Cl)c(S(=O)(=O)NCC2CCCO2)cc1OCC(N)=O (stereo not shown),4.47
9,O=C(Cn1cnc2ccccc2c1=O)Nc1nnc(SCc2ccc(Cl)cc2)s1,10.9
10,CCOC(=O)c1nn(-c2ccccc2F)c(-c2ccccc2)c1C(=O)c1ccccc1,7.34
11,Cl.O=C(c1ccc(Cl)cc1)N1CCN(CCc2ccccn2)CC1,-69
12,COc1ccc(S(=O)(=O)N2CCN(Cc3ccc(Cl)cc3)CC2)cc1,-10.8
13,CCC1(C)Cc2nc3[nH]c(=S)n(-c4ccccc4)c(=O)c3cc2CO1 (stereo not shown),17.6
14,COc1ccc(Br)cc1S(=O)(=O)N(CC(=O)N1CCN(C)CC1)c1ccccc1,-22.6
15,O=C(NCCCNC(=O)c1cnccn1)c1cccc(Cl)c1,-5.72
16,Cc1ccc(SCC(=O)Nc2ccc(N3CCN(C)CC3)c(F)c2)c(C)c1,-72
17,CCN(CC)S(=O)(=O)c1cc(C)c(C)cc1OCC(=O)NC1CCCC1,-23.1
18,O=C(Nc1c2c(nn1-c1cccc(Cl)c1)CS(=O)(=O)C2)C1CC1,-66.9
19,COc1ccc(CCn2c(=N)c(C(=O)NC3CCCCC3)cc3c(=O)n4ccccc4nc32)cc1,-79.4
20,N#Cc1ccc(OCC(=O)NCC2(N3CCCCC3)CCCCC2)cc1,-78.2
21,COc1ccc(C)cc1S(=O)(=O)NCC(c1ccc2c(c1)OCO2)N1CCN(C)CC1 (stereo not shown),-68.2

row,SMILES,"hERG current change (%, negative = inhibition) at 10uM [%]"
1,Cn1c(Cc2ccccc2)nnc1SCc1nc2ccccc2c(=O)[nH]1,-1.69
2,CCOc1ccc(-c2noc(CCC(=O)O)n2)cc1,-1.59
3,COc1ccccc1OCC(O)COC(N)=O (stereo not shown),10.3
4,CCOc1cccc2sc(N(CCN(CC)CC)C(=O)c3ccc(S(=O)(=O)N4CCCC4)cc3)nc12.Cl,-24.2
5,CC(C)CC1Nc2ccc(C(=O)NCCCN3CCCCC3C)cc2NC1=O (stereo not shown),3.4
6,CCOC(=O)CCc1c(C)nc2cc(-c3ccc(Cl)cc3)[nH]n2c1=O,-7.09
7,CCn1cc(C(=O)O)c(=O)c2cnc(N3CCNCC3)nc21,-65.4
8,Cc1cc(Nc2cccc(Cl)c2)c2ccccc2n1,-68.8
9,O=C(N/N=C/c1c[nH]c2ccc(Br)cc12)C1CC1,4.6
10,O=C(/C=C/c1ccc([N+](=O)[O-])cc1)c1cccs1,-23.4
11,CC(C)CN(C(=O)COC(=O)C(C)N1C(=O)c2ccccc2C1=O)c1c(N)n(Cc2ccccc2)c(=O)[nH]c1=O (stereo not shown),-7.78
12,CCOc1ccc(C(=O)COC(=O)CC)cc1,4.46
13,Cc1ccc(C(=O)NCC(=O)OCC(=O)c2c(N)n(C)c(=O)n(C)c2=O)s1,9.14
14,O=[N+]([O-])c1ccc(N2CCN(Cc3cccc([N+](=O)[O-])c3)CC2)cc1,-71.8
15,Cc1ccc(-c2csc(NC(=O)CCNC(=O)c3ccco3)n2)cc1,5.76
16,O=C(c1ccc([N+](=O)[O-])cc1)N1CCN(C(=O)C2CCCCC2)CC1,-28.5
17,Cc1ccc(S(=O)(=O)N2CCN(C(=O)c3ccc(N4CCCC4)c([N+](=O)[O-])c3)CC2)cc1,-18.1
18,CCOc1ccc(C(=O)OCCN(C)C)cc1.Cl,-10.3
19,COc1cccc(SCC(=O)N2CCN(c3ccccc3)CC2)c1,-1.23
20,CCCN(CC(=O)Nc1ccccc1C)C(=O)Cc1n[nH]c(=O)c2ccccc12,-10.2
21,Cc1ccccc1-c1nc(CN2CCCC(C(=O)NCCCN3CCOCC3)C2)c(C)o1 (stereo not shown),-7.84

row,SMILES,"hERG current change (%, negative = inhibition) at 10uM [%]"
1,Clc1ccc(-c2ccn[nH]2)cc1,3.54
2,CN(C)c1cccc(C(=O)NCCCSc2ccccc2)c1,4.72
3,Cc1cccc(-c2sc(Nc3ccccc3)n[n+]2-c2ccccc2)c1.[Cl-],-72
4,CS(=O)(=O)N(CC(=O)N1CCN(Cc2ccccc2)CC1)c1cccc(F)c1,-36.3
5,O=c1[nH]c(=O)n(CCc2ccc(F)cc2)c(O)c1C=NCCCN1CCOCC1,-17.7
6,COc1ccc(CNCCc2cccc(F)c2)c2ccccc12.O=C(O)C(=O)O,-74
7,Cc1ccc(C(=O)NC(=S)NNC(=O)COc2ccccc2C)cc1,15.3
8,COc1cc(CNCCO)ccc1OCCc1ccccc1,6.61
9,Cc1cccc(N(Cc2ccc(Cl)cc2)S(C)(=O)=O)c1,21.1
10,CC(=O)Nc1ccc(N2CCCC2)cc1,6.33
11,Cc1nn(Cc2ccccc2)c(C)c1C(=O)N1CCN(CC(=O)Nc2ccccc2Cl)CC1,-50.3
12,COc1cc2c(cc1OC)CN(C(=O)c1sc(-c3cnccn3)nc1C)CC2,0.572
13,CC(=O)c1cc(C(=O)NC2CCCc3c2cnn3-c2cc(C)cc(C)c2)[nH]n1 (stereo not shown),-23
14,CCCCCCn1c(CN2CCN(CCO)CC2)nc2c1c(=O)n(C)c(=O)n2C,-38.3
15,O=S1(=O)CCN=C2SC3=C(CCCC3)N21,1.25
16,CCc1ccc(CNCCc2ccc(F)cc2)cc1,-72.8
17,Cc1cccc(-c2nnc3n2N=C(c2ccccc2Br)CS3)c1,-14.4
18,CN1CC(C(=O)c2ccccc2)C(C(=O)c2ccccc2)C1 (stereo not shown),-21.4
19,Cc1cc2ncc(-c3cccc(Cl)c3)cn2n1,8.42
20,Cc1ccc(S(=O)(=O)N2CCN(CCNC(=O)C(=O)Nc3ccc(F)cc3)CC2)cc1,2.09
21,N#Cc1c(-c2ccccc2)c(-c2ccccc2)nn(CC(=O)NNC(=O)Nc2ccc(Cl)c(Cl)c2)c1=O,-1.35

row,SMILES,"hERG current change (%, negative = inhibition) at 10uM [%]"
1,CCn1c(Cn2nnc(-c3ccccc3)n2)nnc1SCC(=O)Nc1ccccc1,-7.39
2,CCC(C)[C@H](NC(=O)N1CC(=O)Nc2ccccc21)C(=O)N[C@H](C(=O)O)c1ccccc1 (stereo partly shown),7.19
3,CCN(C(=O)Cn1c(=O)oc2ccccc21)c1cccc(C)c1,6.38
4,O=CNCC(=O)NC1CCCCCC1,20.5
5,O=C(/C=C/c1ccc(Cl)cc1)N1CCN(Cc2ccccc2)CC1,-35.6
6,O=C(c1sc2cccc(Cl)c2c1Cl)N1CCN(CCc2ccccn2)CC1,-28.9
7,Cc1cc(NC(=O)c2ccc(Cl)cc2)ccc1NC(=O)c1ccccc1Cl,9.97
8,CNC(=O)c1csc(Cc2c(Cl)sc3ccc(Cl)cc23)n1,-2.3
9,O=C(COC(=O)/C=C/c1ccc(S(=O)(=O)N2CCOCC2)cc1)NCc1ccc(Cl)cc1,1.35
10,CCC1Oc2ccc(C)cc2N(CC(=O)N2CCCC2)C1=O (stereo not shown),23.2
11,Cc1nc2ccccn2c1CN(C)C(=O)C1CCC(=O)N(Cc2cccc(F)c2)C1 (stereo not shown),-80.2
12,Cc1c(C(=O)N2CCC(Cc3ccccc3)CC2)sc2ncnc(N3CCC(C)CC3)c12,8.19
13,Cc1ccccc1C(=O)c1cccn1CC(=O)NCc1ccccc1,21.7
14,CCN(CC)CC(=O)c1c(N)n(Cc2ccccc2)c(=O)n(C)c1=O,-2.27
15,CC1CCC(C(C)C)C(OC(=O)COC(=O)c2cc(O)ccc2N)C1 (stereo not shown),12.9
16,CCCCN(CC)CCNC(=S)Nc1ccc2nc(N3CCN(C)CC3)cc(C)c2c1,-0.781
17,CCC(C)N=C1Sc2nc3ccc(C)cc3cc2CN1CCOC (stereo not shown),-79
18,COc1cc(CN2CCN(C(=O)Cc3ccccc3)CC2)cc(OC)c1OC.O=C(O)C(=O)O,-0.522
19,Cc1ccc(-c2cn(C[C@H]3CC[C@@H]([C@@H]4CC[C@H](Cn5cc(-c6ccc(C)cc6)nn5)O4)O3)nn2)cc1,-7.99
